Compound activity from PubChem BioAssay.
Many of the other results were omitted from the sample, so hits are more common in it than they were.
Pf Dd2 inh: qHTS Primary assay for Inhibitors of Plasmodium falciparum Dd2 growth in vitro | 120,000 tested, 4.3% active | P. falciparum Dd2 growth, SYBR Green, 72 h | Potency, µM (doses to about 28.9 µM), most hits filed as inhibitors; active means well fitted inhibition curve with a large enough effect; further: nearly all actives have a fitted effect of over 65% in size
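Infected erythrocytes (Dd2, 0.3% parasitemia, 2.5% hematocrit final) are added to compound in RPMI-1640/Albumax II medium, grown 72 h at 37C in low oxygen, then lysed with saponin/Triton-X containing SYBR Green and read by fluorescence.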
Hits are given with their value; – = inactive; [ ] = remark or other dose.

SMILES	Pf Dd2 inh
Cn1nc(-c2ccc(F)cc2)cc1[C@H]1CN2CC[C@H]1C[C@@H]2COC(=O)Nc1cccc(C(F)(F)F)c1	–
CC(C)c1ccc(NC(=O)O[C@@H]2CO[C@H]3[C@@H]2OC[C@@H]3NC(=O)c2ccccc2)cc1	–
c1ccc(CCCN2CC[C@H](c3nc4ccccc4[nH]3)C2)cc1	–
CCC(=O)N1CCC(Oc2nccnc2N2CCOCC2)C1 (centres undefined)	–
CCOCC(=O)N1CC2CC(C1)[C@H]1CCCC(=O)N1C2 (some centres undefined)	–
CCCCN(CCC(=O)NCc1ccco1)C(=O)c1cc(C)oc1C	–
CN1CCC(OC2CCN(C(=O)c3cccc(Br)c3)CC2)CC1	–
O=C(c1ccccn1)N1CCCN(c2cc(-c3ccc(Cl)cc3)[nH]n2)CC1	–
O=C(NC1CCCC1)c1ccc(OC2CCN(CCCC(F)(F)F)CC2)c(Cl)c1	1.4µM
COc1ccc(CN2CCC3(C2)NC(=O)c2ccccc2CO3)cc1 (centres undefined)	–
Cn1cc(-c2ccccc2OC(F)(F)F)c2nc(CN3CCNC(=O)C3)cn2c1=O	–
O=C(Cc1ccccn1)N1CCC(N2CCCCCC2=O)CC1	–
CCOC(=O)c1nc(Nc2cccc(C)c2)c2ccccc2n1	–
Nc1cccc(-c2cn(C[C@H]3CC4CCN3C[C@@H]4C(=O)Nc3ccccc3)nn2)c1 (some centres undefined)	7.9µM
O=C(Cc1ccccc1F)N1CCC(c2nc3c(nnn3Cc3ccc(F)cc3)c(=O)[nH]2)CC1	–
Cc1nc2cccnc2n1CC1CCCN(S(=O)(=O)c2cccc(Br)c2)C1 (centres undefined)	6.3µM
Oc1ccc(CN2CCCCC2c2nc(CCOCC3CC3)no2)cc1 (centres undefined)	–
C=CCN1CCN(C(=O)[C@@H]2Cc3c[nH]c4cccc(c34)[C@H](CC(C)C)N2)CC1	11µM
CCC1(CO)CCCN(CCCOc2ccc(C(N)=O)cc2)C1 (centres undefined)	–
O=C(N1CCC(Cc2nc(C3CCOCC3)no2)CC1)C1(c2ccccc2)CC1	–
COc1ccc(C2Cn3nnc(C(=O)N4CCC(C(=O)Nc5cc(C)cc(C)c5)CC4)c3CO2)cc1 (centres undefined)	–
OCC1CN(C2CCC2)CC12CCN(Cc1ccc(F)cc1)CC2 (centres undefined)	13µM
COc1ccc(CN2C[C@@H]3C(=O)N(Cc4ccc5c(c4)OCO5)C(=O)[C@@H]3C2)c(OC)c1	–
COc1ccc(Nc2nc(-c3ccccc3)c3cc(Br)ccc3n2)cc1	–
COc1cccc([S+](=O)([O-])N2CCC3(CC2)NC(=O)c2ccccc2O3)c1	–
SMILES	Pf Dd2 inh
CC(C)NC(=O)N[C@H]1C[C@@H](C(=O)N[C@H](Cc2c[nH]c3ccccc23)C(N)=O)N(C(=O)c2cccn2C)C1	–
COc1cccc(Cn2nnc3c(=O)[nH]c(C4CCCN(C(=O)c5ccc(C)cc5)C4)nc32)c1 (centres undefined)	10µM
CCN(C(=O)Cn1nc(Cc2ccncc2)c2ccccc2c1=O)c1cccc(Cl)c1	11µM
CN(Cc1ccccc1)C(=O)C1CCN(c2ncncn2)CC1	–
Cc1ncsc1CCC(=O)N[C@@H]1CCOC[C@H]1OCC(=O)O	–
CC1Oc2ccc(NC(=O)c3c(F)cccc3F)cc2CN(CCc2ccc(F)cc2)C1=O (centres undefined)	–
CCOC(=O)c1c(NC(=O)CSc2cn(CCNC(=O)c3ccccc3F)c3ccccc23)sc2c1CCCC2	–
O=C(NCc1ccc(Cl)cc1)C1CCCN(C2CCN(C(=O)C3CC3)CC2)C1 (centres undefined)	–
Cn1cnc(C(=O)N2CCCN(S(C)(=O)=O)c3ccccc32)c1	–
COC[C@@H]1CN(C(=O)c2ccc(OC)nc2OC)C[C@H]1c1ccncc1	–
COc1ccc(-c2cc(N3CCCN(C(=O)C4CCN(C(=O)c5ccccc5)CC4)CC3)n[nH]2)cc1	–
O=C(Cc1cnc[nH]c1=O)N1CCC2(CC1)[C@H](O)C[C@@H]2OCCO	–
O=C(NCc1ccco1)C1CC(=O)N(c2n[nH]c3cccc(F)c23)C1 (centres undefined)	–
COc1ccc(C2=NOC3(CCN(Cc4ccccc4)C3)C2)cc1 (centres undefined)	–
COCC(=O)N1CCC(Oc2ccccc2C(=O)N2CCN(c3ccccn3)CC2)CC1	–
COc1ccc(C(C)NC(=O)C2CCN(C(=O)c3ncn4c3COC(c3ccccc3)C4)CC2)cc1 (centres undefined)	7.9µM
c1ccc(-n2cc(CN3CCCCC3c3ccccn3)nn2)cc1 (centres undefined)	–
Cc1cccc(CN2CCN(C(=O)c3cnc4ccccn4c3=O)CC2=O)c1	–
Cc1coc2c(C)c3oc(=O)c(CC(=O)NCc4ccccc4)c(C)c3cc12	–
O=C(NCCc1cccc(Oc2ccccc2)c1)[C@H]1CCC[C@H](O)C1	–
Cn1cccc1CN1CCC2(CC1)C(=O)NCN2Cc1ccc(Cl)cc1	–
COc1ccc(-c2cc([C@H]3CN4CC[C@H]3C[C@@H]4CNC(=O)c3ccco3)n(C)n2)cc1	–
COCCOCC(=O)N1C[C@@H](Oc2ccccc2)C[C@H]1C(=O)N1CCOCC1	–
CCOC(=O)c1c(NC(=O)CSc2cn(CCNC(=O)c3ccc(OCC)cc3)c3ccccc23)sc2c1CCC2	–
O=S1(=O)N(Cc2ccccc2)CCCN1Cc1cccc(Cl)c1	–
SMILES	Pf Dd2 inh
CCCN(C)c1nccnc1OC1CCN(C(=O)c2ccc(F)cc2)C1 (centres undefined)	10µM
COc1ccc(C(=O)N2CCOC[C@H](Oc3cccnc3)C2)cc1	–
COc1ccc(OC)c(NC(=O)c2oc3c(c2C)-c2nn(Cc4ccc(Cl)cc4)cc2CC3)c1	10µM
N#Cc1ccnc(-c2nnc3ccc(NC4CC4)nn23)c1	–
O=C(c1cc2ccccc2o1)N1CCCC2(CNS(=O)(=O)c3cccnc3O2)C1 (centres undefined)	–
Cc1nc(-c2cccs2)cc([C@H]2CN3CC[C@H]2C[C@@H]3COC(=O)Nc2cccc(C(F)(F)F)c2)n1	7.9µM
OCC1CN(C2CCC2)CC12CCN(Cc1cc(F)c(F)c(F)c1)CC2 (centres undefined)	–
Cc1cnc(C(=O)N[C@@H]2CCC[C@@H]2C(=O)N2CCN(C(C)C)CC2)cn1	–
O=c1[nH]c(C2CCCN(S(=O)(=O)c3ccccc3Cl)C2)nc2c1nnn2Cc1ccc(OC(F)(F)F)cc1 (centres undefined)	–
O=C1NCN(Cc2ccc(Cl)cc2)C12CCN(Cc1ccncc1)CC2	–
CCOc1ccc2c(c1)c(=O)c(S(=O)(=O)c1ccc(CC)cc1)cn2CC	–
CCC1=C(C(=O)OC)C(c2ccccc2)N2C(CC(=O)NCCc3cccs3)=CSC2=N1 (centres undefined)	–
Cc1ccc(C2=NC3(CCN(C(=O)c4ccccc4C)CC3)ON2)cc1	6.3µM
COc1ccc(S(=O)(=O)c2cn(C)c3ccc(C)cc3c2=O)cc1	–
COC(=O)c1cccc(C(=O)NC2CCCN(CCCc3ccccc3)C2)c1 (centres undefined)	8.9µM
c1cncc(Nc2cc3c(cn2)CN(CC2CCOCC2)CCN3)c1	–
C=CCn1cc2c3c(cccc31)[C@H](CC(C)C)N[C@H](C(=O)NCc1ccc(OC)cc1)C2	–
Cc1cccc(OCC(=O)N2CCC3(CC2)N(C)C(=O)CS3(=O)=O)c1	–
Cc1cc(C(=O)NCc2ccc(F)cc2)c2c(C3CCNC3)noc2n1 (centres undefined)	–
COc1cc2c(cc1OCc1ccccc1)N(C(=O)c1ccc3[nH]ccc3c1)CC21CCN(C)CC1	–
CCOC(=O)CCNC(=O)N1CCC(C(=O)N2CCCCCCNC(=O)CC2)CC1	–
O=C(c1ccc(Cl)nc1)N1CCCC(c2nn(-c3ccc(F)cc3)c(=O)[nH]2)C1 (centres undefined)	–
NCC(=O)N1CCC2(CC1)CN(C(=O)Cc1cccc(Cl)c1)CCO2	–
COc1ccc(C(=O)NC2CCN(C(=O)N3CC4CC(C3)[C@H]3CCCC(=O)N3C4)CC2)c(OC)c1 (some centres undefined)	–
